Several values for one entry are separate records, joined by “and”; a condition that tells them apart may be missing. Identical values can stand only once. In all, about 5,500 compounds went through this assay and about 2,000 (36%) were called active. Roughly 18% stayed inconclusive and do not appear here. No stated cut-off is given here; in the data, active means normalized growth mostly below about 0.91 (no sharp cut-off); inconclusive means no clear call, values can overlap the other calls; inactive means mostly above about 0.92. The list shows a part of the results.
Experiment: chemical genetic growth profiling, strain panel (AID 1159580);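 further: tested at 20 µM; growth read once vehicle control cultures reached saturation at 30 °C; 1 = growth at the plate median or of vehicle wells; lower values mean less growth of the strain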
Settings: S. cerevisiae deletion strains, growth OD
[1] = locus YBR229C, strain ROT2, hits give low values
[2] = locus YCL061C, strain MRC1, hits give low values
[3] = locus YDL101C, strain DUN1, hits give low values
[4] = locus YDR150W, strain NUM1, hits give low values
[5] = locus YEL061C, strain CIN8, hits give low values
[6] = locus YHR030C, strain SLT2, hits give low values
[7] = locus YJL187C, strain SWE1, hits give low values
[8] = locus YJR075W, strain HOC1, hits give low values
[9] = locus YLR039C, strain RIC1, hits give low values
[10] = locus YMR307W, strain GAS1, hits give low values
[11] = locus YNL128W, strain TEP1, hits give low values
[12] = locus YNL153C, strain GIM3, hits give low values
[13] = locus YOL006C, strain TOP1, hits give low values
[14] = locus YAL013W, strain DEP1, hits give low values
[15] = locus YAL040C, strain CLN3, hits give low values
[16] = locus YCL061C, strain MRC1 (second series), hits give low values
[17] = locus YDR363W, strain ESC2, hits give low values
[18] = locus YER002W, strain NOP16, hits give low values
[19] = locus YNL175C, strain NOP13, hits give low values
[20] = locus YNL197C, strain WHI3, hits give low values
[21] = locus YNL224C, strain SQS1, hits give low values
[22] = locus YOR083W, strain WHI5 (second series), hits give low values
[23] = locus YPL055C, strain LGE1, hits give low values
[24] = locus YGR078C, strain PAC10, hits give low values
[25] = locus YMR263W, strain SAP30, hits give low values

Measured: normalized growth

CC(=O)O[C@H]1C[C@@H](OC(C)=O)C(C)(C)C2C[C@@H](OC(C)=O)[C@]3(C)C(CC[C@@]4(C)[C@H](c5ccoc5)C(=O)[C@H]5O[C@]543)[C@]21C (some centres not stated)
inactive: locus YAL021C, strain ccr4, hits give low values 0.992 | locus YAL026C, strain drs2, hits give low values 0.991 | locus YAL030W, strain snc1, hits give low values 0.99 | locus YBL061C, strain skt5, hits give low values 1 | locus YBR009C, strain hhf1, hits give low values 1 | locus YBR021W, strain FUR4, hits give low values 0.966 | locus YBR023C, strain chs3, hits give low values 1.01 | locus YBR171W, strain sec66, hits give low values 1 | [1] 1.01 | locus YBR231C, strain swc5, hits give low values 1 | locus YBR279W, strain paf1, hits give low values 1 | locus YCL011C, strain gbp2, hits give low values 1.01 | locus YCL016C, strain dcc1, hits give low values 0.998 | locus YCL029C, strain bik1, hits give low values 1.01 | [2] 0.997 | locus YCL069W, strain vba3, hits give low values 1 | locus YCR088W, strain abp1, hits give low values 0.995 | locus YDL005C, strain med2, hits give low values 0.986 | locus YDL035C, strain GPR1, hits give low values 0.969 | locus YDL040C, strain nat1, hits give low values 0.995 | locus YDL074C, strain BRE1, hits give low values 0.975 | [3] 1.02 | locus YDL134C, strain PPH21, hits give low values 1.02 | locus YDL185W, strain tfp1, hits give low values 1.02 | locus YDL192W, strain arf1, hits give low values 1.01 | locus YDR001C, strain nth1, hits give low values 0.981 | locus YDR069C, strain doa4, hits give low values 0.993 | locus YDR101C, strain arx1, hits give low values 0.994 | locus YDR137W, strain rgp1, hits give low values 0.935 | [4] 1.02 | locus YDR159W, strain sac3, hits give low values 1.02 | locus YDR162C, strain NBP2, hits give low values 0.987 | locus YDR195W, strain ref2 0.985 | locus YDR297W, strain sur2, hits give low values 0.996 | locus YDR318W, strain mcm21, hits give low values 1.01 | locus YDR334W, strain swr1, hits give low values 0.991 | locus YDR335W, strain msn5, hits give low values 0.994 | locus YDR388W, hits give low values 1.04 | locus YDR392W, strain spt3, hits give low values 1.02 | locus YDR502C, strain sam2, hits give low values 1.02 | locus YEL003W, strain gim4, hits give low values 1 | locus YEL037C, strain rad23, hits give low values 1 | locus YEL061C, strain CIN8 (second series), hits give low values 0.995 | [5] 1.01 | locus YER015W, strain faa2, hits give low values 1.01 | locus YER016W, strain bim1, hits give low values 0.997 | locus YER110C, hits give low values 1.03 | locus YER111C, strain swi4, hits give low values 1 | locus YER155C, strain BEM2 (second series), hits give low values 0.998 | locus YER155C, strain BEM2, hits give low values 1.02 | locus YER167W, strain BCK2, hits give low values 1.01 | locus YFR010W, strain ubp6, hits give low values 0.989 | locus YGL078C, strain dbp3, hits give low values 1 | locus YGL086W, strain mad1, hits give low values 1.01 | locus YGL167C, strain pmr1, hits give low values 1 | locus YGL173C, strain kem1, hits give low values 1.01 | locus YGL227W, strain vid30, hits give low values 0.996 | locus YGL240W, strain doc1, hits give low values 1.01 | locus YGL248W, strain PDE1, hits give low values 1.02 | locus YGL253W, strain hxk2, hits give low values 1 | locus YGR135W, strain pre9, hits give low values 1.05 | locus YGR252W, strain gcn5, hits give low values 0.996 | locus YHR013C, strain ard1, hits give low values 1.01 | locus YHR027C, strain rpn1, hits give low values 0.99 | [6] 1.01 and 0.945 | locus YHR079C, strain IRE1 (second series), hits give low values 1.03 | locus YHR079C, strain IRE1, hits give low values 0.925 | locus YHR094C, strain hxt1, hits give low values 1.03 | locus YHR129C, strain ARP1, hits give low values 1.02 | locus YHR142W, strain chs7, hits give low values 1 | locus YHR200W, strain rpn10, hits give low values 1.02 | locus YIL066C, strain RNR3, hits give low values 0.98 | locus YIL073C, strain SPO22, hits give low values 1.01 | locus YIL125W, strain kgd1, hits give low values 1.01 | locus YIR030C, strain dcg1, hits give low values 1.02 | locus YJL092W, strain hpr5, hits give low values 1.01 | locus YJL095W, strain BCK1 (second series), hits give low values 1 | locus YJL095W, strain BCK1, hits give low values 1.03 and 0.969 | locus YJL115W, strain asf1, hits give low values 0.987 | locus YJL129C, strain trk1, hits give low values 0.973 | locus YJL134W, strain LCB3, hits give low values 1.02 | locus YJL154C, strain vps35, hits give low values 0.991 | locus YJL164C, strain tpk1, hits give low values 1 | locus YJL166W, strain qcr8, hits give low values 1.01 | locus YJL168C, strain set2, hits give low values 1.04 | locus YJL187C, strain SWE1 (second series), hits give low values 1.02 | [7] 1 | locus YJR066W, strain TOR1, hits give low values 0.888 | [8] 1.04 | locus YKL009W, strain mrt4, hits give low values 0.898 | locus YKL068W, hits give low values 1.02 | locus YKL085W, strain MDH1 (second series), hits give low values 1.01 | locus YKL085W, strain MDH1, hits give low values 1.01 | locus YKL160W, strain elf1, hits give low values 0.996 | locus YKL190W, strain CNB1, hits give low values 1.01 | locus YKR001C, strain vps1, hits give low values 0.993 | locus YKR026C, strain gcn3, hits give low values 0.997 | locus YKR091W, strain srl3, hits give low values 0.995 | locus YLL001W, strain dnm1, hits give low values 1 | locus YLL026W, hits give low values 1 | locus YLL041C, strain sdh2, hits give low values 0.994 | locus YLR027C, strain aat2, hits give low values 1.02 | [9] 1.02 | locus YLR058C, strain SHM2, hits give low values 1.01 | locus YLR102C, strain apc9, hits give low values 1.02 | locus YLR113W, strain HOG1, hits give low values 1.03 | locus YLR221C, strain rsa3, hits give low values 1 | locus YLR258W, strain gsy2, hits give low values 0.995 | locus YLR262C, strain YPT6 (second series), hits give low values 0.95 | locus YLR268W, strain sec22, hits give low values 0.982 | locus YLR320W, strain mms22, hits give low values 1 | locus YLR330W, strain CHS5, hits give low values 1.02 | locus YLR342W, strain FKS1, hits give low values 1.01 | locus YLR357W, strain rsc2, hits give low values 1.01 | locus YLR370C, strain arc18, hits give low values 1 | locus YLR371W, strain rom2, hits give low values 1.03 | locus YLR384C, strain iki3, hits give low values 0.995 | locus YLR418C, strain cdc73, hits give low values 1.05 | locus YML016C, strain PPZ1, hits give low values 1.01 | locus YML032C, strain rad52, hits give low values 0.995 | locus YML120C, strain ndi1, hits give low values 1 | locus YML124C, strain tub3, hits give low values 1.02 | locus YMR058W, strain fet3, hits give low values 0.99 | locus YMR078C, strain ctf18, hits give low values 1.01 | locus YMR125W, strain sto1, hits give low values 0.978 | locus YMR129W, hits give low values 1 | locus YMR205C, strain PFK2, hits give low values 1.01 | locus YMR223W, strain ubp8, hits give low values 1.01 | locus YMR231W, strain pep5, hits give low values 0.978 | [10] 0.931 | locus YNL067W, strain RPL9B, hits give low values 1.04 | locus YNL071W, strain lat1, hits give low values 0.996 | [11] 0.991 | [12] 1.02 | locus YNL183C, strain NPR1, hits give low values 0.904 | locus YNL209W, strain ssb2, hits give low values 1 | locus YNL233W, strain BNI4, hits give low values 0.973 | locus YNL248C, strain rpa49, hits give low values 0.969 | locus YNL250W, strain rad50, hits give low values 1.06 | locus YNL271C, strain bni1, hits give low values 1.01 | locus YNL298W, strain CLA4, hits give low values 1.01 | locus YNL307C, strain MCK1, hits give low values 1.02 | locus YNL322C, strain KRE1 (second series), hits give low values 1.01 | locus YNR049C, strain mso1, hits give low values 1.01 | locus YNR052C, strain pop2, hits give low values 1.02 | [13] 0.962 | locus YOL012C, strain htz1 1.21 | locus YOL147C, strain pex11, hits give low values 1.03 | locus YOR001W, strain rrp6, hits give low values 0.985 | locus YOR061W, strain CKA2, hits give low values 0.998 | locus YOR069W, strain VPS5, hits give low values 1.02 | locus YOR070C, strain gyp1, hits give low values 1 | locus YOR080W, strain dia2, hits give low values 1.01 | locus YOR083W, strain WHI5, hits give low values 0.991 | locus YOR106W, strain vam3, hits give low values 0.985 | locus YOR136W, strain idh2, hits give low values 1.01 | locus YOR144C, strain elg1, hits give low values 1.02 | locus YOR184W, strain ser1, hits give low values 0.965 | locus YOR231W, strain MKK1, hits give low values 0.919 | locus YOR265W, strain rbl2, hits give low values 0.997 | locus YOR270C, strain vph1, hits give low values 0.875 | locus YOR290C, strain snf2, hits give low values 1 | locus YOR316C, strain cot1, hits give low values 1.02 | locus YPL051W, strain arl3, hits give low values 1.01 | locus YPL078C, strain atp4, hits give low values 0.991 | locus YPL106C, strain sse1, hits give low values 1.05 | locus YPL240C, strain hsp82, hits give low values 0.998 | locus YPL256C, strain CLN2, hits give low values 0.994 | locus YPR119W, strain clb2, hits give low values 1.02 | locus YPR141C, strain kar3, hits give low values 1.03 | locus YPR163C, strain tif3, hits give low values 1.02 | locus YPR167C, strain met16, hits give low values 1.01 | strain wtn01, hits give low values 0.987

COC(=O)c1c(-c2cc(OC)c(OC)c(OC)c2)c2ccc(OCc3ccccn3)cc2c(=O)n1-c1ccc(N)cc1
inactive: [14] 1.02 | [15] 1.01 | [16] 0.999 | [4] 1.01 | [17] 1.01 | [18] 1.03 | [10] 1.01 | [11] 1.02 | [19] 1.03 | [20] 1.04 | [21] 1.04 | [22] 1.01 | [23] 1.02

CCC(=O)N1CCN(C(=O)c2ccccc2)CC1
inactive: [15] 1.04 | [16] 0.992 | [4] 1.01 | [17] 0.993 | [18] 1 | [24] 0.989 | [8] 1.02 | [25] 0.994 | [12] 1.05 | [19] 1.02 | [20] 0.983 | [21] 0.994 | [22] 1.03 | [23] 1

O=C(CCCCCCCCC(=O)c1ccccc1)c1ccccc1
inactive: [14] 0.996 | [1] 1 | [2] 1.01 | [3] 1.01 | [4] 0.918 | [5] 1.01 | [24] 1.02 | [6] 0.964 | locus YHR087W, strain rtc3, hits give low values 1.05 | [7] 1.02 | locus YJR043C, strain POL32, hits give low values 1.01 | [8] 0.987 | [9] 1.04 | locus YLR058C, strain SHM2 (second series), hits give low values 0.998 | locus YLR085C, strain ARP6, hits give low values 0.998 | locus YLR262C, strain YPT6, hits give low values 1.04 | locus YML094W, strain GIM5, hits give low values 1.01 | locus YMR219W, strain ESC1, hits give low values 0.999 | [25] 1 | [12] 0.994 | locus YNL298W, strain CLA4 (second series), hits give low values 1.05 | locus YNL322C, strain KRE1, hits give low values 1 | locus YNR030W, strain Alg12, hits give low values 1.01 | [13] 1.01 | [23] 0.981 | locus YPL241C, strain CIN2, hits give low values 1 | locus YPR135W, strain CTF4, hits give low values 1
